Results taken from PubChem BioAssay (NCATS).
Records with an inconclusive call do not appear. A call without a number means that no potency is given here. The source made the active and inactive calls. Calls follow the shape of the dose curve; as a rule, active = well fitted inhibition curve with a large enough effect; inconclusive = small, poorly fitted or top-dose-only effect; inactive = flat fitted curve, though single readings scatter.

The compounds below were run against Calcium and integrin-binding protein 1 (Homo sapiens) (UniProt Q99828) (assay: Primary qHTS for Identification of Calcium Integrin Binding Protein 1 (CIB1) Competitor (AID 1508620;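 also: GST tagged CIB1 binding a fluorescein labelled alphaIIb integrin peptide tracer; top concentration of the series differs between compounds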)). Details: CIB1-GST / FITC-alphaIIb peptide fluorescence polarization; series mostly up to 114 µM.
Calcium and integrin-binding protein 1 (Homo sapiens), sequence (Q99828 whole entry, looked up): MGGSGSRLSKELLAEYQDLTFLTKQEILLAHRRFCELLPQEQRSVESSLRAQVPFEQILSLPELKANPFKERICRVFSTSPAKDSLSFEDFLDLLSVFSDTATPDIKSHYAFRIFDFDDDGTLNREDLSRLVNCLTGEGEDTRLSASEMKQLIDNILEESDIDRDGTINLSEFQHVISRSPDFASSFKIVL
Procedure, shortened: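 Fluorescence polarization competition: CIB1-GST (1 uM final) preincubated with compound 15 min at room temperature, then FITC-labeled alphaIIb peptide (100 nM final) added for another 15 min. Polarization read at Ex 480/Em 540.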

| SMILES | Potency |
| --- | --- |
| CCOc1ccc(C(=O)Oc2ccc(-c3nc4ccccc4[nH]3)cc2)cc1Cl | inactive |
| Cc1cc2c(s1)c1cnn(Cc3ccc(C#N)cc3)c(=O)c1n2C | inactive |
| C(=C/c1cccs1)/c1ccncc1 | inactive |
| COc1cc(-c2nc(Nc3ccc(F)c(F)c3)c3ccccc3n2)ccn1 | inactive |
| NC(=O)C1CCN(c2nccc(-c3ccc4c(c3)OCCCO4)n2)CC1 | inactive |
| Cc1c(C(=O)OCC2CCCCO2)[nH]c2c1C(=O)CC(c1ccco1)C2 (stereo not given) | inactive |
| O=C(O)c1ccc(S(=O)(=O)N[C@H](Cc2ccc(O)cc2)C(=O)O)cc1 | inactive |
| Oc1ccc(/C=C/c2ccccc2)c2cccnc12 | inactive |
| CC(C)(C)OC(=O)Cc1nnc(C(C(=O)OCc2ccccc2)c2ccccc2)s1 (stereo not given) | inactive |
| CC1=C(C(=O)Nc2nc3ccccc3s2)C(c2nn(C)cc2Cl)N=C(Nc2nc3ccccc3o2)N1 (stereo not given) | inactive |
| CCC(=O)C1CCCN(C(=O)CC(c2ccc3c(c2)OCO3)c2c(O)cc(OC)cc2OC)C1 (stereo not given) | inactive |
| CC(=O)Nc1sc2c(c1-c1cccs1)CCNC2 | inactive |
| COc1ccc(O)c(CNc2ccc(S(=O)(=O)Nc3nccs3)cc2)c1 | inactive |
| N#Cc1nc(-c2cccc3ccccc23)oc1NC1CNC1 | inactive |
| O=[S+]([O-])(Nc1ccc(C2CCNCC2)cc1)c1ccc(NCc2ccc(Cl)cc2O)cc1 | inactive |
| CC(O)c1cc2c(s1)c1cnn(Cc3ccccc3F)c(=O)c1n2C (stereo not given) | inactive |
| Cc1cc(NC(=O)Nc2nnc(C3CCCCC3)s2)ccc1Cl | inactive |
| N#Cc1ccc(-c2ccc(CNc3ccc(N4CCN5CCCCC5C4)cc3)o2)cc1 (stereo not given) | inactive |
| O=C1CCCC2=C1C1(CCSC1)N=C(Nc1nc3ccccc3o1)N2 (stereo not given) | inactive |
| COc1cccc(CNc2ccc(S(=O)(=O)Nc3cnc4ccccc4c3)cc2)c1O | inactive |

| SMILES | Potency |
| --- | --- |
| O=S(=O)(Nc1cccc2cccnc12)c1ccccc1 | inactive |
| COc1ccccc1NC(=O)C(OC(=O)CNC(=O)c1ccccc1)c1ccccc1 (stereo not given) | inactive |
| N#Cc1c(-c2ccc(Br)cc2)no[n+]1[O-] | inactive |
| C=Cc1ccc(C(=O)N2CCCC(CCC(=O)N3CCN(c4ccccn4)CC3)C2)cc1 (stereo not given) | inactive |
| O=c1c2ccccc2nc2sc(NCc3ccc(Oc4ccccc4)cc3)nn12 | inactive |
| Cc1ccc(NC(=O)CN2C(=O)N/C(=C\c3cccn3-c3cccc(-c4nn[nH]n4)c3)C2=O)cc1 | inactive |
| COc1ccc(C2c3c(nc(C)[nH]c3=O)Oc3ccc4ccccc4c32)cc1OC (stereo not given) | inactive |
| Cc1cc2c(s1)c1cnn(Cc3c(F)cc(F)cc3F)c(=O)c1n2C | inactive |
| Cc1cc(-c2nnc3n2CCCCC3)c(C)n1-c1cccc(C(F)(F)F)c1 | inactive |
| COc1ccccc1-c1nc(NCc2ccc(-c3cccnc3)cc2)c2ccccc2n1 | inactive |
| COc1cccc(Cn2ncc3c4sc(SC)cc4n(C)c3c2=O)c1 | inactive |
| CCOc1cccc(-c2cc(-c3n[nH]c(=S)n3CC)c3ccccc3n2)c1 | inactive |
| Cc1cc(-c2nc(Nc3ccc(F)c(F)c3)c3ccccc3n2)cc(C)n1 | inactive |
| Cc1ccc(C(=O)Nc2ccc(N3CCCCC3)cc2)cc1 | inactive |
| N#Cc1ccc(-c2ccc(=O)n(CC(=O)NCCc3ccccc3)n2)cc1 | inactive |
| Oc1ccc(CNc2cc(Br)ccn2)c2cccnc12 | inactive |
| Cc1ccc(NS(=O)(=O)c2cc3c(cc2Cl)NC(=O)C3)cc1C | inactive |
| NC(=O)C1CCN(c2ncc(-c3cccc(N4CCCC4)c3)s2)CC1 | inactive |
| O=C(Nc1ccc2ccccc2c1)Nc1nnc(-c2ccccc2F)s1 | inactive |
| O=[S+]([O-])(c1ccc2c(c1)OCCO2)N1CCN([S+](=O)([O-])c2ccccc2Br)CC1 | inactive |
